Common to all, as to assay: DAPPL (digital affinity profiling via proximity ligation, sequencing); 10 mM Tris-HCl pH 7.5, 50 mM NaCl, 1 mM DTT, 4% glycerol, room temperature, 30 min; GST-TFs on glutathione beads, 16-mer random dsDNA library, 0.1% formaldehyde crosslink after washing; high values mean tight binding
One assay concerns the target T1, FLI1 (Homo sapiens, UniProt Q01543 1-452).
T1 sequence: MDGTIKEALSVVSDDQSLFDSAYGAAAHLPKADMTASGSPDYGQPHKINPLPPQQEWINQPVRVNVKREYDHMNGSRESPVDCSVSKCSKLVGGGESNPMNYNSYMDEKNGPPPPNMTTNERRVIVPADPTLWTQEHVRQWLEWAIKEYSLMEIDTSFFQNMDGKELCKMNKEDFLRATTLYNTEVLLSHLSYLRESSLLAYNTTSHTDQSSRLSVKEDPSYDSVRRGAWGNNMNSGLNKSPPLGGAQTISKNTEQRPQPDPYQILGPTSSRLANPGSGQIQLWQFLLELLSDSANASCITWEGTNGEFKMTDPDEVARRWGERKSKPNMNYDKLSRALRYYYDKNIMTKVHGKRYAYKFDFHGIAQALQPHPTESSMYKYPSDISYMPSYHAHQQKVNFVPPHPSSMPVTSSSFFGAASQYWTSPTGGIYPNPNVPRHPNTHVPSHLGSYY
The following applies: protein: recombinant; tags: N-terminal GST; dsDNA, one strand shown. An outline of the steps:
(§1)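 Yeast served to express human transcription factors as GST fusions, which were then captured on glutathione beads and labelled with DNA barcodes. Pooled with a tag-only sample, they were incubated with 200 nmole of a 16-mer random double-stranded DNA library for 30 min at room temperature in Tris/NaCl/DTT/glycerol buffer, washed, crosslinked with 0.1% formaldehyde, ligated by proximity, amplified by PCR and sequenced. Dividing each hexamer's read frequency for a factor by its frequency for the tag-only sample gives the binding signal.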

The next assay deals with T2, ELK1 (Homo sapiens, UniProt P19419 1-428).
T2 sequence: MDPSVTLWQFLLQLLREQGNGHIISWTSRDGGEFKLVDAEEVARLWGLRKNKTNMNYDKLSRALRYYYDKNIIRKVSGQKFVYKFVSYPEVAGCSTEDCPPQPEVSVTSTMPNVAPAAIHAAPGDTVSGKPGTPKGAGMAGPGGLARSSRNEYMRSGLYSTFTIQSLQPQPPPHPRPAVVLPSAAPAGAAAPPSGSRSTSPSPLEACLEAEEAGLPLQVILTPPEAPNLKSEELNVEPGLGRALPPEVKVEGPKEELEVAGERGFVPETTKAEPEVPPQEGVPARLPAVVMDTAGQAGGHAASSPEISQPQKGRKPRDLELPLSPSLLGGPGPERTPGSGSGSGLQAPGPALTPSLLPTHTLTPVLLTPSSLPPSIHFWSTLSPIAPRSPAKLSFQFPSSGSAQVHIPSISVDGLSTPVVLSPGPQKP
The following applies: protein: recombinant; tags: N-terminal GST; dsDNA, one strand shown. An outline of the steps:
as §1

The next assay concerns the target T3, GABPA (Homo sapiens, UniProt Q06546 1-454).
T3 sequence: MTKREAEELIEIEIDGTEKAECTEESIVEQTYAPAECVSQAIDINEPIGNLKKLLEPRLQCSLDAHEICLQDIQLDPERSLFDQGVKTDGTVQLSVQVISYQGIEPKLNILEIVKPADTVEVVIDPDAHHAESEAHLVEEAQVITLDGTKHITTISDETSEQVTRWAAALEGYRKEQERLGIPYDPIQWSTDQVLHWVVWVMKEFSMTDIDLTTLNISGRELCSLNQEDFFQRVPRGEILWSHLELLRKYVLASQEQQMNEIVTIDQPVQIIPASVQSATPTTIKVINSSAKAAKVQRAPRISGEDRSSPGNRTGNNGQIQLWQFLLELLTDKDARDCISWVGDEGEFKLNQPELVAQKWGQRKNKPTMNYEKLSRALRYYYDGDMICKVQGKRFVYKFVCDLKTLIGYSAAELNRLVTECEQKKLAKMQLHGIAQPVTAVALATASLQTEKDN
The following applies: protein: recombinant; tags: N-terminal GST; dsDNA, one strand shown. In outline:
as §1

Another assay deals with T4, ERG (Homo sapiens, UniProt P11308 1-479).
T4 sequence: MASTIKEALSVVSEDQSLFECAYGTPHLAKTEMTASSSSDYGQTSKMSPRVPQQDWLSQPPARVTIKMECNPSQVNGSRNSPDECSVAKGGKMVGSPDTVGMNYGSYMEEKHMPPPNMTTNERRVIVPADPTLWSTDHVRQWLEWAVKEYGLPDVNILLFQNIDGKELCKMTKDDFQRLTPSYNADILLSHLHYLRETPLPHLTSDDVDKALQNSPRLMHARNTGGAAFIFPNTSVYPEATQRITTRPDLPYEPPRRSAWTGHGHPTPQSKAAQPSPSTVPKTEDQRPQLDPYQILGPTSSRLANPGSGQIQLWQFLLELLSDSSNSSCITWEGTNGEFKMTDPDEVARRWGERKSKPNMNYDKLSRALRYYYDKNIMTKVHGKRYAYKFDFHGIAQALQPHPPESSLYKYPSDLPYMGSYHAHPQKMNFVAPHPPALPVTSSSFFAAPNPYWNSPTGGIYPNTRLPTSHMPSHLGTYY
The following applies: protein: recombinant; tags: N-terminal GST; dsDNA, one strand shown. In outline:
as §1

The target in another assay is ELF1 (Homo sapiens, UniProt P32519 1-619). The following applies: protein: recombinant; tags: N-terminal GST; dsDNA, one strand shown. In outline: as §1
A further assay concerns the target SPI1 (Homo sapiens, UniProt P17947 1-270). The conditions noted are these: protein: recombinant; tags: N-terminal GST; dsDNA, one strand shown. An outline of the steps:
as §1

The target of the next assay is ETV5 (Homo sapiens, UniProt P41161 1-510). The following applies: protein: recombinant; tags: N-terminal GST; dsDNA, one strand shown. An outline of the steps: as §1
In a further assay the target is HSF1 (Homo sapiens, UniProt Q00613 1-529). The conditions noted are these: protein: recombinant; tags: N-terminal GST; chain copies: 3; dsDNA, one strand shown. In outline: as §1
Another assay concerns the target T5, SPIC (Homo sapiens, UniProt Q8N5J4 1-248).
T5 sequence: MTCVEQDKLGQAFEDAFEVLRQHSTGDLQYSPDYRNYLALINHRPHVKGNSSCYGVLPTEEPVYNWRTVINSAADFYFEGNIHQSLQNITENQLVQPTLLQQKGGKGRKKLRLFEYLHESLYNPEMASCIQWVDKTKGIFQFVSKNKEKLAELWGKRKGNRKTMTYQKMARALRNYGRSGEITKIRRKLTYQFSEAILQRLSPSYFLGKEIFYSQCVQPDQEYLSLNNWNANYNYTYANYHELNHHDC
The following applies: protein: recombinant; tags: N-terminal GST; dsDNA, one strand shown. An outline of the steps: as §1

The target in another assay is ELF4 (Homo sapiens, UniProt Q99607 1-663). The conditions noted are these: protein: recombinant; tags: N-terminal GST; dsDNA, one strand shown. In outline: as §1
The target of another assay is T6, ELK4 (Homo sapiens, UniProt P28324-2 1-405).
T6 sequence: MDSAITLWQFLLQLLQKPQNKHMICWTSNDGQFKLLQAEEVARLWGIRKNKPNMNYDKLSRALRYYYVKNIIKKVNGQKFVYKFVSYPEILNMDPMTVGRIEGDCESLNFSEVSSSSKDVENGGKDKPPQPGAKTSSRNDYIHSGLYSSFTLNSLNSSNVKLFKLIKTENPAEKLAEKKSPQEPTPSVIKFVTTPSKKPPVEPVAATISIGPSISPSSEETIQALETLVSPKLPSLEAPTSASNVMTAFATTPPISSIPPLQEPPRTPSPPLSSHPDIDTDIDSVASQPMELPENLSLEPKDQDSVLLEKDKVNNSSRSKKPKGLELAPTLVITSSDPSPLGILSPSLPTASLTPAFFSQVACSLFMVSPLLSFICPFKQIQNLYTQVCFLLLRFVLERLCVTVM
The following applies: protein: recombinant; tags: N-terminal GST; dsDNA, one strand shown. In outline: as §1

The target in the next assay is T7, ETV2 (Homo sapiens, UniProt O00321 1-342).
T7 sequence: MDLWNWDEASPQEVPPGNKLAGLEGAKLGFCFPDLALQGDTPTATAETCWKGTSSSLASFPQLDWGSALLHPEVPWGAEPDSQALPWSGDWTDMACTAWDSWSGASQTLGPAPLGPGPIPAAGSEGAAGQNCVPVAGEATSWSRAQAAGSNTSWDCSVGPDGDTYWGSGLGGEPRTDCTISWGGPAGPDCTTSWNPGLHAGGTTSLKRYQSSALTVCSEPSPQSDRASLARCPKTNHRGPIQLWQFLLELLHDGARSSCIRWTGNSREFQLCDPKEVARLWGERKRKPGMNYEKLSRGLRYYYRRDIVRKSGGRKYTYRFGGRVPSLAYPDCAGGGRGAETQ
The following applies: protein: recombinant; tags: N-terminal GST; dsDNA, one strand shown. In outline:
as §1

In a further assay the target is ETV1 (Homo sapiens, UniProt P50549 1-477). The following applies: protein: recombinant; tags: N-terminal GST; dsDNA, one strand shown. An outline of the steps:
as §1

Sequence of ELF4 (Q99607 whole entry): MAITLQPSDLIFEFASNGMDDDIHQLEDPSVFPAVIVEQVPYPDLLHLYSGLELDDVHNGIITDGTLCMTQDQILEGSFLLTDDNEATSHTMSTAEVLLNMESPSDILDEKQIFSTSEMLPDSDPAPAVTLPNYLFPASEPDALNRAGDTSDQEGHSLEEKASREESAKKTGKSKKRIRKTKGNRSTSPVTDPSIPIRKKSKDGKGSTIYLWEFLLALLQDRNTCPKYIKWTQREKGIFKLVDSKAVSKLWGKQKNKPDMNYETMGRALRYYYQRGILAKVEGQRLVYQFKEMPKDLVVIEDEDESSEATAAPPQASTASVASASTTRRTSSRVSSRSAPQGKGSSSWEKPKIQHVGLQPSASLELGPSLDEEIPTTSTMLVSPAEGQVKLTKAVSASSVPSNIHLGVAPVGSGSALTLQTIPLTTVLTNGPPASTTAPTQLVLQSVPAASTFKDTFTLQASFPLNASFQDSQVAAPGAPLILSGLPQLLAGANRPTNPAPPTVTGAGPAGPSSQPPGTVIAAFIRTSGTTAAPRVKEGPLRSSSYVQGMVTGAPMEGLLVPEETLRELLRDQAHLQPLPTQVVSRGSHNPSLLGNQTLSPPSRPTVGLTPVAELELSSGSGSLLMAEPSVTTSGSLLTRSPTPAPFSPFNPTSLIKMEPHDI
Sequence of HSF1 (Q00613 whole entry): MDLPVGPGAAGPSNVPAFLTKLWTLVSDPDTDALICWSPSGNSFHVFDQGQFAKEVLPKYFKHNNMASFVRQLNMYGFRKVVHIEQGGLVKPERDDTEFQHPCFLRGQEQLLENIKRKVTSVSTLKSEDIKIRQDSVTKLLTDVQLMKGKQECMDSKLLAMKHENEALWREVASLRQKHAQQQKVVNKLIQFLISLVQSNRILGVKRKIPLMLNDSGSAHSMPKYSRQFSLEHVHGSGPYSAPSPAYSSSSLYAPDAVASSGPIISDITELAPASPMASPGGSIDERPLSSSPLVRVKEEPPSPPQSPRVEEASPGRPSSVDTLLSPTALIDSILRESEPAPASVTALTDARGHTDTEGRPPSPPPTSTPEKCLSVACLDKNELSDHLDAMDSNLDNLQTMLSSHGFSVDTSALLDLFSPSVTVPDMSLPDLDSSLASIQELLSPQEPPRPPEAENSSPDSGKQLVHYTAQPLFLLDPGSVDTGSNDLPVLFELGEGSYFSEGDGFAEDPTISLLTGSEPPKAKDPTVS
Sequence of ETV5 (P41161 whole entry): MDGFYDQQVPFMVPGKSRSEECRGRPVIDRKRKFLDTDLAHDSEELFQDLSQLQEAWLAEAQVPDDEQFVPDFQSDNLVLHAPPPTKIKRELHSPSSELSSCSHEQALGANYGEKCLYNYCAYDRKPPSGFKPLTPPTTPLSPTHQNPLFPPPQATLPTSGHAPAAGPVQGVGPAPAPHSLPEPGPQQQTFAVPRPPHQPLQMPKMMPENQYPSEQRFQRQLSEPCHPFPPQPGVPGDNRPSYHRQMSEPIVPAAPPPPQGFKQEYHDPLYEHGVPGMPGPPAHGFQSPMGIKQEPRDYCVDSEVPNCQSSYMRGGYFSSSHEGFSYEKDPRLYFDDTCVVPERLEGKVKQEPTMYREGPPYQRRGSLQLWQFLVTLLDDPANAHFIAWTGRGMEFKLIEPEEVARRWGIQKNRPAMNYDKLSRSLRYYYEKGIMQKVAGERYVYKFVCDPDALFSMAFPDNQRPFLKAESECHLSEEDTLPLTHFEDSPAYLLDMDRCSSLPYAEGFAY
Sequence of ELF1 (P32519 whole entry): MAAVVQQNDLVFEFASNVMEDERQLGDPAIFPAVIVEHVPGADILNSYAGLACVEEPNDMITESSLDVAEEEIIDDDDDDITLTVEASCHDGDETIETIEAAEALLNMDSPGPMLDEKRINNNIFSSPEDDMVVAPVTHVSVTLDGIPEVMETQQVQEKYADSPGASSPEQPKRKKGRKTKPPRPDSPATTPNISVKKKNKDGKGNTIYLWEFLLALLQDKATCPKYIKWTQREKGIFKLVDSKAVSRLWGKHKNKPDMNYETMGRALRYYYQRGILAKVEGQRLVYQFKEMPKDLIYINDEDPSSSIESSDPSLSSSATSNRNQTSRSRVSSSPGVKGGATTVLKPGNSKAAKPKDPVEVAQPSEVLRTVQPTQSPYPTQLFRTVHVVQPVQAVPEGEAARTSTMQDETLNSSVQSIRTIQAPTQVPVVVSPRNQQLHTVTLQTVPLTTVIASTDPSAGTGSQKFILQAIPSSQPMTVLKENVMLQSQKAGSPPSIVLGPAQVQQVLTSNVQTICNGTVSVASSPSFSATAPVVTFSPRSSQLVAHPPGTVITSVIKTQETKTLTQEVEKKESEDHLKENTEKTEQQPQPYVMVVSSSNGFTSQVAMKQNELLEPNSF
Sequence of ETV1 (P50549 whole entry): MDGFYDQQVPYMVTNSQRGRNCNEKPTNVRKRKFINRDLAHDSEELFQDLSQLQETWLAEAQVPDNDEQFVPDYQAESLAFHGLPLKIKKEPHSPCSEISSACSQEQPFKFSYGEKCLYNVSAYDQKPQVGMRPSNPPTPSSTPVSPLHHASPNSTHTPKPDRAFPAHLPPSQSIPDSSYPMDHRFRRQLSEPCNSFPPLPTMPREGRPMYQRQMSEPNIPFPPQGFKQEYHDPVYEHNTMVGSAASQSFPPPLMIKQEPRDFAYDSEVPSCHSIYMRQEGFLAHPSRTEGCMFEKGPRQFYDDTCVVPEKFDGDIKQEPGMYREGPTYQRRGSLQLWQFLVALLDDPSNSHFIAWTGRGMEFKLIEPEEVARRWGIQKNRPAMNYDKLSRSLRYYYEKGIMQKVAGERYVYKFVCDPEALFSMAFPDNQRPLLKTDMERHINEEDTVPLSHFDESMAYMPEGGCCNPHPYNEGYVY

In the case of CAGATG, the binding signal in the assay with FLI1 was 1.05 fold enrichment (6-mer frequency, TF over GST control); in the assay with ELK1, 1.09 fold enrichment (6-mer frequency, TF over GST control); with GABPA it was 1.04 fold enrichment (6-mer frequency, TF over GST control); with ERG, 1.09 fold enrichment (6-mer frequency, TF over GST control); with ELF1 it was 1.08 fold enrichment (6-mer frequency, TF over GST control); with SPI1, 1 fold enrichment (6-mer frequency, TF over GST control). Further, the binding signal with ETV5 was 1.01 fold enrichment (6-mer frequency, TF over GST control); with HSF1 it was 1.01 fold enrichment (6-mer frequency, TF over GST control); with SPIC it was 1.12 fold enrichment (6-mer frequency, TF over GST control); in the assay with ELF4 it was 1.02 fold enrichment (6-mer frequency, TF over GST control); in the assay with ELK4, 1.06 fold enrichment (6-mer frequency, TF over GST control); with ETV2, 1.01 fold enrichment (6-mer frequency, TF over GST control). Besides, in the assay with ETV1, the binding signal is 1.01 fold enrichment (6-mer frequency, TF over GST control).
